Laboratory results: the supplement of paper PMC6555819

Each sequence was assayed on VDR:RXRa (NR concentration 270 nM, RXRa partner concentration 90 nM) (assay: PBM binding z-score (relative to random genomic background probes); higher = stronger binding; sequences stand for … in GC…GCGATTGACAGCGTAGAATGAAGG).
Experimental: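 Protein-binding microarray (Agilent 4x180K custom design, double-stranded 60-nt probes: 5' GC cap, 34-nt variable region, 24-nt constant primer region; full probe sequence given). Purified or IVT nuclear receptor:RXRα heterodimers (3:1 NR:RXRα, mostly 270:90 nM) or homodimers were incubated for 1 h in PBS with 2% milk and no ligand, then detected with Alexa488 antibodies. Fluorescence from o1-orientation probes (~5 replicates averaged) was converted to z-scores against 500 random hg19 background probes. Variable regions are seed direct-repeat (DR0–DR5) sites, all their single-nucleotide variants and half-site ablations.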

Sequence | PBM binding z-score
AGAATGAGGTTATTAAGATCACGGAATTGCGGTC | 3.68
CGTCCAAGGTCAGAGAGGGCAGTGAATGCCGAGT | 6.5
CAGCCTAGGTCAGGGCCAGTACAGGAGGAACGTT | 0.635
TCATATAGGTAATACGGGTGAAAGTCGGCATCTA | 1.25
AACACAGGGTCACTAGGCCAGAGTAGGTACGAAT | 3.96
TCGAATAGGTTACCAATGGGGCATTCAGCTTTCT | 0.811
ACAGACAGGTCATGAAGGTAACTCAGGCTATCAT | 4.55
TTACCAAGGTGAGCTTAGGTCGTTGATCCAACTC | 0.561
GCTAGCAGGCCATGTGGGTCACTCAATGACGGGC | 0.49
TAGCCTAGGTCAGATCGAGCCAGTATACGCTATA | 0.0723
CCTACTGGGCCAATGGTCATTGATTCCAATGCTC | -0.314
TGAATGAGGTTATACGATCAGGGAACGTTGCAAA | 0.918
CCGACTGGGGCACAAGGTTACCATAAGCCAGCCC | 0.209
CGAACTAGGTCATTTACAGGACAGTGAATAGTAA | 2.14
CGAACGAGGGCATGAGTAGATAGCAAATGCCGAT | 0.5
ATCTCTAGGTAAAGCTAGTTCAGTGAATGCAAAT | 0.818
CCTACTGGGCCAAGGACATTGATCAGTCAAAGCA | -0.496
TAGCCTAGGTCGTTGGGCCAGTATAGTACGCATC | 0.153
CCTGCTAGGCCAATGGTCAGCTAAAGCAGCTCGC | -0.792
ACTATTAGTTGACACGAGGGCAACCGATAGGTTG | 1.4

Sequence | PBM binding z-score
CCTTACGGGTCACTGACAGGTTATCGCATTTGGA | 3.85
AGAACGAGGGCACGCTGAGTTGAAAGCAGAGTAG | 2.29
CGTCCAAGGTCATAGGAGGTCCGTGAAGACAGAT | 4.88
ATCTCTAGGTAACCAAGTTCAGTGTATGCCGAAC | 3.91
GCTAGCAGGCCATTTGGCTCACTCAATGACGGGC | -0.942
TATACAGGGTCAAAGGCCAGAGTCCGAATGTCGA | 4.8
TCTAGTTGGTCAAAGGTCACAGACTCGAAATGCG | 5.45
GGAACGAGGGCAAAGTTTATAGCATCTGTCGACG | 1.92
TTACCAAGGTGAAATGTCGTTGATGCACGCCTTG | 0.159
CGTCGAAGGTCAAAGGTCAGTGAAGAGATGACGG | 6.4
TCGAGTAGGTTACAAATGGGGCATTCAGCTTTCT | 0.216
CGAACTAGGTCAAGGAAAGTGAATCTCCGCACGC | 1.02
TCTGCTAGGTCAACGATGCTCAGCTAATCTGCTA | 1.15
GGAACGAGGGCAAGTTCATAGCAGAGTTTGATGG | 3.9
CCAACTAGGTCAAGGTCAAAGTCGGTTTGTGCCA | 5.14
GCATATAGGTAATACAGGGTGAAAGTCCGATTGT | 0.521
CACACTAGGTCACGAAAGGTCAAAGTCGAATGAC | 7.02
TGAATGAGCTTATAAGATCAGGGAACGTTGCAAA | -0.361
CCTACTGGGACACGAAAGGTCATTGATTCAGTGA | 4.06
ATCTCTAGGTACAGATAGTTCAGTGAATGCAAAT | 1.18
